PMC4552634, “A New Set of Chemical Starting Points with Plasmodium falciparum Transmission-Blocking Potential for Antimalarial Drug Discovery” (PLoS ONE, 2015)
The campaign covered roughly 13,000 compounds. About 3,200 (25%) showed an effect of 50% or more. The list shows a part of the results.

tested on: P. falciparum stage V gametocytes; design: BacTiter-Glo ATP luminescence viability of purified stage V gametocytes in 384-well plates, per cent inhibition versus DMSO; details: 48 h, 5 µM; inhibitor

Row | Structure (SMILES) | % Inhibition
1 | COc1cc2nc(N3CCN(C(=O)c4c(Cl)nsc4-c4ccccc4Cl)CC3)nc(N)c2cc1OC.O=C(O)C(F)(F)F [TCMDC-138186] | 103.1%
2 | CCN(CC)CCN(Cc1ccc(-c2ccc(C(F)(F)F)cc2)cc1)C(=O)Cn1cc(CCCc2cccc(F)c2F)c(=O)c2ccccc21 [TCMDC-141331] | 81.22%
3 | CC(C)N1CCN(C(=O)c2ccc(CNCCCN3CCN(c4ccccc4C(F)(F)F)CC3)s2)CC1 [TCMDC-136704] | 40.48%
4 | O=C(/C=C/c1ccccc1Cl)NC1CCC(CN2CCC(c3c[nH]c4ccncc34)CC2)CC1 (stereo not shown) [TCMDC-140110] | 79.76%
5 | NC(N)=NN=Cc1ccc2ccc3ccccc3c2c1 [TCMDC-137902] | 101.6%
6 | COCCCNC(=O)C1CCN(C(c2ccc(Cl)cc2)c2ccc(Cl)cc2)CC1 [TCMDC-135521] | -10.75%
7 | O=C(Nc1ccccc1)N1CCC(CN2CCOC(c3ccccc3)(c3ccccc3)C2)CC1 [TCMDC-136344] | 40.09%
8 | Cc1noc(C)c1-c1ccc2c(Nc3ccc([N+](=O)[O-])cc3)c(C(N)=O)cnc2c1.Cl [TCMDC-136009] | -6.074%
9 | O=C(Nc1ccc(Cl)cc1Cl)NC1CCN(CCCCCNC(=O)C2CC2c2ccc(Cl)c(Cl)c2)CC1 (stereo not drawn) [TCMDC-136257] | 1.836%
10 | COc1ccc(N2CCN(CCCN3CCN(C(=O)c4ccc(/C=C/c5ccc(Cl)c(Cl)c5)cc4)CC3)CC2)c(OC)c1 [TCMDC-138215] | -35.25%
11 | CCc1c(C(=O)NC2CCC(N3CCC(c4ccccc4C)CC3)CC2)[nH]c2ccc(Br)cc12 (stereo not drawn) [TCMDC-133530] | -72.63%
12 | Cc1cc(CN2CCC(C(=O)Nc3ccc(-c4nc5ccccc5[nH]4)cc3)CC2)oc1C [TCMDC-124612] | -34.2%
13 | O=S(=O)(NCCN1CCCC1)c1ccc(-c2ccc(CNCc3ccsc3)cc2)cc1F [TCMDC-132288] | 40.86%
14 | CC(C)CNCc1ccc(OCc2cccc(COc3ccc(CNCC(C)C)cc3I)c2)c(I)c1 [TCMDC-137260] | 108.7%
15 | O=C(CSc1nc2ccccc2c(=O)n1C1CC1)Nc1cc(C(F)(F)F)ccc1Cl [TCMDC-123578] | -84.13%
16 | O=C(/C=C/c1ccc(Cl)c(Cl)c1)NCCC1CCC(N2CCC(c3c[nH]c4ccc(O)cc34)CC2)CC1 (stereo not shown) [TCMDC-139824] | -86.05%
17 | COc1ccc(CCn2c(=N)c(C(=O)NCc3ccccc3)cc3c(=O)n4ccccc4nc32)cc1 [TCMDC-124472] | 34.54%
18 | N#Cc1ccc(-c2cnc3ccc(NCc4ccc(S(N)(=O)=O)cc4)nn23)cc1 [TCMDC-124515] | 21.95%
19 | CC(C)(C)Oc1ccc(NC(=O)c2ccccc2O)cc1 [TCMDC-137700] | 29.92%
20 | CC1(C)N=C(N)N=C(N)N1OCc1cc2ccccc2cc1CON1C(N)=NC(N)=NC1(C)C [TCMDC-131627] | 15.22%
21 | COc1ccccc1C1CCN(C2CCC(NC(=O)/C=C/c3ccc(C(F)(F)F)cc3F)CC2)CC1 (stereo not drawn) [TCMDC-133486] | -41.82%
22 | Clc1ccc2c(NCCCCCCCCNc3ccnc4cc(Cl)ccc34)ccnc2c1 [TCMDC-137733] | 25.46%
23 | COc1ccc(C2NCCc3c2[nH]c2ccccc32)cc1CN1CCN(c2ccc(F)cc2)CC1 (stereo not shown) [TCMDC-124340] | -3.324%
24 | Cc1cc(F)ccc1-c1nc(N(C)CCN(C)C(=O)N(C)c2ccccc2)nc2c1ccc(=O)n2-c1c(F)cccc1F [TCMDC-141720] | 17.64%
25 | Cc1cc(=O)[nH]c(NC#N)n1 [TCMDC-123468] | 11.83%

Row | Structure (SMILES) | % Inhibition
26 | NC(N)=Nc1nc(-c2cccc(NC(=O)NCC(c3ccccc3)c3ccccc3)c2)cs1 [TCMDC-139555] | -30.72%
27 | Cc1nc(-c2cccc(C(=O)Nc3cnc4ccccc4c3)c2)no1 [TCMDC-135810] | 8.288%
28 | O=C(Nc1cccc(CN2CCCN(Cc3ncc[nH]3)CC2)c1)c1ccc2ccccc2c1 [TCMDC-141856] | 45.36%
29 | CC(=O)Nc1ccc(OCCN(Cc2ccccc2OC(F)(F)F)c2ccc(C(F)(F)F)c(C#N)c2)c(Cl)c1 [TCMDC-132792] | 45.86%
30 | COc1ccc2nccc([C@@H](O)CN3CCC(NC(=O)C(c4ccccc4C)N4CCC(Cc5ccccc5)CC4)CC3)c2c1 (stereo partly shown) [TCMDC-141102] | 2.818%
31 | CCCCN1CCN(c2cc(NS(=O)(=O)c3cccc(C(=O)Nc4ccc(C(F)(F)F)cc4)c3)ccc2OC)CC1 [TCMDC-141779] | -16.75%
32 | CCN(CC)CCN(Cc1ccc(-c2ccc(C(F)(F)F)cc2)cc1)C(=O)Cn1c(CCc2ccc(F)c(F)c2)nc(=O)c2ccccc21 [TCMDC-140948] | 78.31%
33 | NC(=NCCCCCCCCN=C(N)Nc1ccc(Cl)cc1)Nc1ccc(Cl)cc1 [TCMDC-131828] | 83.63%
34 | CC(C)C[C@H](Nc1ccnc(NCC2CCCCC2)n1)C(=O)NCCc1ccccc1 [TCMDC-134713] | -30.95%
35 | COc1cccc(NC(=O)COc2ccc(C(=O)Nc3nc4ccccc4[nH]3)cc2)c1 [TCMDC-125060] | -14.04%
36 | COc1ccc2c(NN=Cc3ccccc3Cl)cc(C)nc2c1 [TCMDC-142079] | 78.38%
37 | CCCN(Cc1nnc(-c2cccs2)o1)C(=O)C1COc2ccccc2O1 (stereo not drawn) [TCMDC-125333] | 18.28%
38 | O=C(Nc1ccsc1)Nc1cccc(-c2cccc(-c3nc4ccc(C(F)(F)F)cc4[nH]3)c2)c1 [TCMDC-133214] | -52.37%
39 | N#Cc1ccc2c(c1)CCN(CCC1CCC(NC(=O)c3cc4cccc([N+](=O)[O-])c4[nH]3)CC1)C2 (stereo not drawn) [TCMDC-139188] | 23.84%
40 | O=c1cc(NCCCNC2CCOc3c(Cl)cccc32)[nH]c2ccccc12 (stereo not shown) [TCMDC-139551] | -16.88%
41 | O=c1[nH]ccc2nc(N[C@@H]3CCNC3)nc(Nc3ccc4c(c3)S(=O)(=O)CC4)c12 [TCMDC-135044] | 71.11%
42 | CC(Cc1ccc(NC(=O)CCCc2ccccc2)cc1)NCCc1cccc(Cl)c1 (stereo not shown) [TCMDC-139883] | 22.17%
43 | N#Cc1cccc(NC(=O)Nc2ccc(CC(=O)N3CCc4cc(Cl)c(N5CCN(C/C=C/c6ccccc6)CC5)cc43)cc2)c1 [TCMDC-139476] | 12.28%
44 | CCCc1cc(Cc2cnc(N)nc2N)cc(CCC)c1OCCCCC(=O)OC [TCMDC-137290] | -38.14%
45 | CCCC(C)Nc1nc(C)cc(N[C@@H](CC(C)C)C(=O)NCCOc2ccccc2)n1 (stereo partly drawn) [TCMDC-134898] | -16.46%
46 | Cl.c1ccc2c(Nc3ccc(OCCOCCOc4ccc(Nc5c6ccccc6nc6ccccc56)cc4)cc3)c3ccccc3nc2c1 [TCMDC-137355] | 108.9%
47 | COc1cccc(-c2cc3nc4c(c(NCCCn5ccnc5)n3n2)CCCC4)c1 [TCMDC-124388] | -20.83%
48 | N#Cc1cnc(Nc2ccc(Oc3ccccc3)cc2)nc1Nc1cccc(S(N)(=O)=O)c1 [TCMDC-138613] | -50.28%
49 | CCn1cc(-c2nc(-c3cc(OC)cc(OC)c3)no2)c(=O)c2ccccc21 [TCMDC-125155] | 51.09%
50 | OCc1c(Cl)cc(Cl)cc1CNCCCNc1nc2ccccc2[nH]1 [TCMDC-140012] | -23.66%

Row | Structure (SMILES) | % Inhibition
51 | NCC(NC(=O)c1ccc(-c2c[nH]c3ncccc23)s1)c1ccccc1 (stereo not drawn) [TCMDC-134154] | -44.12%
52 | Nc1cc(-c2ccc(Br)cc2O)nc2ccccc12 [TCMDC-138932] | 61.65%
53 | Cc1ccc(C(=O)NC2CCN(CCNC(=O)Nc3cc(C)nc4ccccc34)CC2)cc1 [TCMDC-136172] | -7.111%
54 | O=C(NCc1ccc(Cl)c(Cl)c1)c1ccc(-c2nc3ccc(F)cc3[nH]2)cc1 [TCMDC-140448] | -30.61%
55 | O=S(=O)(NCCN1CCCC1)c1ccc(-c2ccc(CNCc3ccc(F)cc3)cc2)cc1F [TCMDC-132287] | 42.7%
56 | CN(C)CCNC(=O)[C@H](Cc1ccccc1)NC(=O)c1ccc(O)c(-c2ccc(Cl)c(Cl)c2)c1 [TCMDC-140864] | 22.21%
57 | COc1ccc(NC(=O)NC2CCN(c3ccnc4cc(Cl)ccc34)C2)cc1 (stereo not shown) [TCMDC-133647] | -25.5%
58 | CCCCc1cc(NCC)nc(Nc2ccc(F)cc2)n1 [TCMDC-134009] | 8.286%
59 | Oc1ccc(CCNCCCCCCNCCc2ccc(Cl)cc2)c(Cl)c1O [TCMDC-131266] | 111.4%
60 | O=C(Cn1cc(C=C2SC(=NC3CCCC3)N(C3CCCC3)C2=O)c2ccccc21)N1CCCC1 [TCMDC-124810] | -5.018%
61 | CC1(C)CC(NC(=O)NC2CCN(Cc3ccccc3)CC2)CC(C)(CNC(=O)NC2CCN(Cc3ccccc3)CC2)C1 (stereo not drawn) [TCMDC-139018] | 101.1%
62 | S=C(NCC1CCCCC1)NC1CCC(CN2CCC(c3c[nH]c4ccccc34)CC2)CC1 (stereo not drawn) [TCMDC-140181] | 104.2%
63 | CC1CCCC(NC(=O)CCOc2ccccc2)C1 (stereo not shown) [TCMDC-139363] | 13.69%
64 | NC1CCCN(Cc2cccc(-c3ccc(-c4nc5ccccc5[nH]4)s3)c2)C1.O=C(O)C(F)(F)F (stereo not shown) [TCMDC-133870] | 15.45%
65 | CC(=O)Nc1ccc(Nc2cc(C)nc(Nc3ccc(NC(C)=O)cc3)n2)cc1 [TCMDC-125764] | 22.75%
66 | CS(=O)(=O)c1ccc2c(c1)CCN(CCC1CCC(NC(=O)C(=Cc3ccc(Cl)cc3Cl)c3ccc(-c4ccccc4)cc3)CC1)CC2 (stereo not drawn) [TCMDC-141426] | -11.75%
67 | CCCCCCCCCN1CC[C@@H](CCCc2ccnc3ccc(O)cc23)[C@@H](CC)C1 [TCMDC-131442] | 46.81%
68 | CCCCc1cc(NCc2ccncc2)nc(Nc2cccc(OC)c2)n1 [TCMDC-133999] | -9.372%
69 | COC(=O)c1cccc(CNCc2ccc(-c3ccc(-c4nc5ccccc5[nH]4)s3)cc2)c1.O=C(O)C(F)(F)F [TCMDC-132945] | -1.704%
70 | CC(C)(C)c1ccc(NC(=O)c2cccc(CN3CCCN(Cc4cccc(C#N)c4)CC3)c2)cc1 [TCMDC-135981] | -19.29%
71 | O=C(N1CCN(c2cccc(C(F)(F)F)c2)CC1)C(Cl)(Cl)Cl [TCMDC-125655] | -5.728%
72 | CC(C)NCc1ccc(-c2ccc(NC(=O)c3cccc(C#N)c3)cc2)cc1 [TCMDC-132595] | 51.63%
73 | COc1ccc(CNc2cc(C)nc3sc4c(c23)CCC2(C4)OCCO2)cc1 [TCMDC-138981] | -1.212%
